For 1 compound, residual activity results are on record in ChEMBL document CHEMBL2218924, “A broad activity screen in support of a chemogenomic map for kinase signalling research and drug discovery” (Biochem J, 2013).

One may read the residual activity as the signal under treatment as a percentage of the control signal.

The target in experiment [1] is T1, Ephrin type-A receptor 3 (Homo sapiens) (UniProt P29320).
T1 sequence (whole entry): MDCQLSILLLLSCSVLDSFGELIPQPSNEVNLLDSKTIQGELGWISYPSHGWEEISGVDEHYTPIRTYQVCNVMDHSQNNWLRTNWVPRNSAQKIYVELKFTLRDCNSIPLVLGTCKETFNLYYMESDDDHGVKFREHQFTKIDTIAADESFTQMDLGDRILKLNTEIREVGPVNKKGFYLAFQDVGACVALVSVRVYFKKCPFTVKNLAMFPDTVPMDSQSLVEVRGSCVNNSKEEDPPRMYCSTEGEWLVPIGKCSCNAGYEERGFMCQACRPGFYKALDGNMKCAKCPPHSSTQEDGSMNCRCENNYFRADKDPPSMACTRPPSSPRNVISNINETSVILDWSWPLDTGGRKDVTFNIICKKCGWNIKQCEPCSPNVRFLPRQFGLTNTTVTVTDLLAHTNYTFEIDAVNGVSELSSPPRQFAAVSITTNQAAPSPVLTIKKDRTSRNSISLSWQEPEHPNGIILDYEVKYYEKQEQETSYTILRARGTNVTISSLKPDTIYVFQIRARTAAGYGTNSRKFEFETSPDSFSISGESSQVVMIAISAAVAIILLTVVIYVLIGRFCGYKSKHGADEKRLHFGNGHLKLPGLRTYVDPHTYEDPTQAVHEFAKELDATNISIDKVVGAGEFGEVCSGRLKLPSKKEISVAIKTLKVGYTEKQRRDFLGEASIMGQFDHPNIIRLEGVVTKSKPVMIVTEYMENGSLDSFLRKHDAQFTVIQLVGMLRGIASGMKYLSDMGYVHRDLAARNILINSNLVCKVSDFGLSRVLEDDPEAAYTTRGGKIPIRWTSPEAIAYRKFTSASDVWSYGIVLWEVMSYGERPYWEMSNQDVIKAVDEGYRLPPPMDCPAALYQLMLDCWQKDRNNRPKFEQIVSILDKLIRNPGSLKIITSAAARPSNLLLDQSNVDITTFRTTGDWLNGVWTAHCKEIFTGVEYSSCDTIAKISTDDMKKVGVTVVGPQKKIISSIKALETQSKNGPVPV
Particulars: at 10 µM.

Experiment [2] concerns the target Ephrin type-A receptor 5 (Homo sapiens) (UniProt P54756). Conditions: at 1 µM.
Experiment [3] shares this target. Particulars: at 10 µM.
For experiment [4], the target named is Ephrin type-A receptor 7 (Homo sapiens) (UniProt Q15375). Particulars: at 10 µM.
In experiment [5] the target is T2, Ephrin type-A receptor 8 (Homo sapiens) (UniProt P29322).
T2 sequence (whole entry): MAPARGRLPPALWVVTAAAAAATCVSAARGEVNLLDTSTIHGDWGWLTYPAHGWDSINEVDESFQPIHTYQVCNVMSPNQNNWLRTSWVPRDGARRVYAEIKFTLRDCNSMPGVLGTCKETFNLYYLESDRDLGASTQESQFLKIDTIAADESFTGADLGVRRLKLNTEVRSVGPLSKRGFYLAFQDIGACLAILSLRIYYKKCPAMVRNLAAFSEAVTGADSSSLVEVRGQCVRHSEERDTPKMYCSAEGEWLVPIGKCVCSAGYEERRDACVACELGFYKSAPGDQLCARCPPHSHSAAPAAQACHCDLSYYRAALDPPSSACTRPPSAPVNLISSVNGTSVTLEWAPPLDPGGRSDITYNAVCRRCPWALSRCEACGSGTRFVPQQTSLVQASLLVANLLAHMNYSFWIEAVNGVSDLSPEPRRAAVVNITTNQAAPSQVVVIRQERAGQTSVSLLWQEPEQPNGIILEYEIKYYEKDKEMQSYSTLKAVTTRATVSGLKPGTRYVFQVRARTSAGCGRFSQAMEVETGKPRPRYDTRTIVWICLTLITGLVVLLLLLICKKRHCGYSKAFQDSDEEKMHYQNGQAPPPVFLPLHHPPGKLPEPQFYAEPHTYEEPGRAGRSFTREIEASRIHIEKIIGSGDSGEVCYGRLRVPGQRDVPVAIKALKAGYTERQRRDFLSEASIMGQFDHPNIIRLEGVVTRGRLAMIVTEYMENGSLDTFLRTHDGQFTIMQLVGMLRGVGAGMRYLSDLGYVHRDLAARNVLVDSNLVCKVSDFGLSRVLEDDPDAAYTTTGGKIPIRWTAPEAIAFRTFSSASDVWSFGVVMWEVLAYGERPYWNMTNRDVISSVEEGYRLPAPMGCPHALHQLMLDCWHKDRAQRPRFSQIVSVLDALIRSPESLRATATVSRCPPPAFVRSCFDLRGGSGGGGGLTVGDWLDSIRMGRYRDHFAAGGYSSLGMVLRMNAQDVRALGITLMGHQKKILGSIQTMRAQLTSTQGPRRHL
Particulars: at 1 µM.

Experiment [6] concerns the target T2, Ephrin type-A receptor 8 (Homo sapiens). Particulars: at 10 µM.
The target in experiment [7] is T3, Ephrin type-B receptor 1 (Homo sapiens) (UniProt P54762).
T3 sequence (whole entry): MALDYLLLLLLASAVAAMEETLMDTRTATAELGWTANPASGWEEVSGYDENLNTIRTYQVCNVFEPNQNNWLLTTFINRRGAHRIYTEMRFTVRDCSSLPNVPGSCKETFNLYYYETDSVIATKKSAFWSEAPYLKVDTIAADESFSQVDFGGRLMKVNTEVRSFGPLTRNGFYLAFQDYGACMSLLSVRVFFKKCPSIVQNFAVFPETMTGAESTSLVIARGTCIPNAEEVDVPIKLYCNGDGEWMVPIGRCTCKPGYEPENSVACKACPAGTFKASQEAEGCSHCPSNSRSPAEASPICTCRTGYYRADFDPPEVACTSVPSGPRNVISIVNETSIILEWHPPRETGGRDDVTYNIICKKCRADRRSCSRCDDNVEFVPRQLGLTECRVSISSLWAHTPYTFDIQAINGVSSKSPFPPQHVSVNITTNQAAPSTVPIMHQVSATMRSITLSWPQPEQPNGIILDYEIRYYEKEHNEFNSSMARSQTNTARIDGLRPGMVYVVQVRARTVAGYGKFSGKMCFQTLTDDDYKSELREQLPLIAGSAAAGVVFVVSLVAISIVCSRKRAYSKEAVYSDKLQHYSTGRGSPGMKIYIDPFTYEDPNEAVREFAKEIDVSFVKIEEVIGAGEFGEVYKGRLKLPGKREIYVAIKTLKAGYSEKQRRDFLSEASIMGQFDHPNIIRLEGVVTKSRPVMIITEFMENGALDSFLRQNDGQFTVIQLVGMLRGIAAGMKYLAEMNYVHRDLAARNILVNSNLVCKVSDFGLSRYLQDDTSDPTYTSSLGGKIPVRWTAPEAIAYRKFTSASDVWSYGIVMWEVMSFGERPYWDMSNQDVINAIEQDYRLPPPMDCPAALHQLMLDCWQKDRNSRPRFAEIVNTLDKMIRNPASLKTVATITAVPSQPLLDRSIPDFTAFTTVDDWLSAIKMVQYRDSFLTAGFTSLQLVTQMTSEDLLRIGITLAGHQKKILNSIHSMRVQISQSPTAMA
Particulars: at 1 µM.

Experiment [8] concerns the target T3, Ephrin type-B receptor 1 (Homo sapiens). Particulars: at 10 µM.
Experiment [9] has as its target T4, Ephrin type-B receptor 2 (Homo sapiens) (UniProt P29323).
T4 sequence (whole entry): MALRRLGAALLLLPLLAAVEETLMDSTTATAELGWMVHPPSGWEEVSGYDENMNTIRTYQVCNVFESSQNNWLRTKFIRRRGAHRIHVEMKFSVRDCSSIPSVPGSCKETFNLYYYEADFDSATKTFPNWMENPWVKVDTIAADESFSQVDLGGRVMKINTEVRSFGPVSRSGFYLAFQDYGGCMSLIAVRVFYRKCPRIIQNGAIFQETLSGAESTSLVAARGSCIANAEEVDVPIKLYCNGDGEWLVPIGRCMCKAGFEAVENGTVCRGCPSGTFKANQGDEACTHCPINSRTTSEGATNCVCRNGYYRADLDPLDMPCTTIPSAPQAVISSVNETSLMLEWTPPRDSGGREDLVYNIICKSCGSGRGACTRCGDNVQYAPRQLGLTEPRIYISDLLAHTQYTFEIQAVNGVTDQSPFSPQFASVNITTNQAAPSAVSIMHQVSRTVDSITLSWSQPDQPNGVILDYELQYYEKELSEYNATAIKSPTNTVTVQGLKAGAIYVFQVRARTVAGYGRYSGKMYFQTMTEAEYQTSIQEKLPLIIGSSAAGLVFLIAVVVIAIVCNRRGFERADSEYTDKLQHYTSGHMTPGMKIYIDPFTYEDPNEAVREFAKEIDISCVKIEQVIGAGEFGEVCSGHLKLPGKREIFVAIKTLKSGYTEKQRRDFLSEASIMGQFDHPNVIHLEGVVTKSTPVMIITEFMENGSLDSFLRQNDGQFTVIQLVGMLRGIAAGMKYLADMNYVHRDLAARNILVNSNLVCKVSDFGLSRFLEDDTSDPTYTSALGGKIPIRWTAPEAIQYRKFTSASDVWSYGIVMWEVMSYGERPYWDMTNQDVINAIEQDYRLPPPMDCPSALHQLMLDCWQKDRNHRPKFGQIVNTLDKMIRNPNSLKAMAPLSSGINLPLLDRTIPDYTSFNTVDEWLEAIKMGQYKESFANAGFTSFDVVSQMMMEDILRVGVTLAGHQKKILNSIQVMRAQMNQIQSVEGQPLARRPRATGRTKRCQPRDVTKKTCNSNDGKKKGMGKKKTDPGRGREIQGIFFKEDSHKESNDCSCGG
Conditions: at 10 µM.

In experiment [10] the target is T5, Ephrin type-B receptor 4 (Homo sapiens) (UniProt P54760).
T5 sequence (whole entry): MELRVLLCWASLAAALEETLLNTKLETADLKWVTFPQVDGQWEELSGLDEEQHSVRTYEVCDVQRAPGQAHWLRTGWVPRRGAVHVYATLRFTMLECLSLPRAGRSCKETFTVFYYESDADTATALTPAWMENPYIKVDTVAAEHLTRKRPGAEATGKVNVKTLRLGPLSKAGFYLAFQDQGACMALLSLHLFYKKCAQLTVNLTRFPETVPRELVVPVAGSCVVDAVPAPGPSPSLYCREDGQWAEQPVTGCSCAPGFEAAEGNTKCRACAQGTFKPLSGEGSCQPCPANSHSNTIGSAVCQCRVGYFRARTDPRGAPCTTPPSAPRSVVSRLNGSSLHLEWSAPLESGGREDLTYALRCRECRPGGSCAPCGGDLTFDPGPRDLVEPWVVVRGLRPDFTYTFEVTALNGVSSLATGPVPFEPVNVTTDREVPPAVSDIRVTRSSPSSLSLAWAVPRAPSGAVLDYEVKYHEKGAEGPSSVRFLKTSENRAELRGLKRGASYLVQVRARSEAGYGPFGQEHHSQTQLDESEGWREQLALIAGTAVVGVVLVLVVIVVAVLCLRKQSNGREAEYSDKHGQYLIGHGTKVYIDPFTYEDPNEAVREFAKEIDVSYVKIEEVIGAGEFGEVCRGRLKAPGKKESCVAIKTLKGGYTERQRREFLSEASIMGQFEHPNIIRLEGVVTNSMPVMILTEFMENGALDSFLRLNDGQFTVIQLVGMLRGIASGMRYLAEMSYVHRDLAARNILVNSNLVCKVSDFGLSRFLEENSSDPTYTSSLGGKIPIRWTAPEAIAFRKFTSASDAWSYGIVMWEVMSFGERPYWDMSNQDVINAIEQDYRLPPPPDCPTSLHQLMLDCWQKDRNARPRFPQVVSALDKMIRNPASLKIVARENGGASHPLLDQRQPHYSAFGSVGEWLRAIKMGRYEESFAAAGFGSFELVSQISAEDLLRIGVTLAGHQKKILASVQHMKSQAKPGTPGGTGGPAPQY
Conditions: at 1 µM.

Experiment [11] deals with T5, Ephrin type-B receptor 4 (Homo sapiens). Conditions: at 10 µM.

Structures are written as SMILES.

Ephrin type-A receptor 5 (Homo sapiens), sequence (P54756 whole entry): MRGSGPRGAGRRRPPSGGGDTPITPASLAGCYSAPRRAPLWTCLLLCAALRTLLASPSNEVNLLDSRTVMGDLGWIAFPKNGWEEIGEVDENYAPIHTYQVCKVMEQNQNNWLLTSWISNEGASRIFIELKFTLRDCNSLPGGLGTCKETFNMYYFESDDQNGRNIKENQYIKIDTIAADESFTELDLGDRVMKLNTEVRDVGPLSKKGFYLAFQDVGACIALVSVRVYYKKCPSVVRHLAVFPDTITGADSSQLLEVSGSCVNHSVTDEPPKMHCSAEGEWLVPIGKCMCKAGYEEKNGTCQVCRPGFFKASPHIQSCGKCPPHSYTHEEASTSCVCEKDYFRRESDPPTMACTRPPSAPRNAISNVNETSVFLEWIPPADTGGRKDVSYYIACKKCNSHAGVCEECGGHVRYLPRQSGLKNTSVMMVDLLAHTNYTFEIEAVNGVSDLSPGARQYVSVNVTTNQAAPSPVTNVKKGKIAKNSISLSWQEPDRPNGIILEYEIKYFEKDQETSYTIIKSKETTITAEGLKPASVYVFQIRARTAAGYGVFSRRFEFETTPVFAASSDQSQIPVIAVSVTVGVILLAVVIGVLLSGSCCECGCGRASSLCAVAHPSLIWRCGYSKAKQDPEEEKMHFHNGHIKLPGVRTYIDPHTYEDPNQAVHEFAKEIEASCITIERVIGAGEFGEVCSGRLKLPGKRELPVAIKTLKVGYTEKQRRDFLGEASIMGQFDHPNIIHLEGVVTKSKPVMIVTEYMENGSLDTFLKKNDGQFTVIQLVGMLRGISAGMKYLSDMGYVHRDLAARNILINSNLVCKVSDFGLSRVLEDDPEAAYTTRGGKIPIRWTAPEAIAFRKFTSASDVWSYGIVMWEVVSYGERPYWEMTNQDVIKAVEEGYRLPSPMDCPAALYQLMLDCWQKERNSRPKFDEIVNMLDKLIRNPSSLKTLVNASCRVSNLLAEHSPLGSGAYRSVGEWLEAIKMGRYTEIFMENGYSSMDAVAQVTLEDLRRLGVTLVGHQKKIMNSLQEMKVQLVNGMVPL
Ephrin type-A receptor 7 (Homo sapiens), sequence (Q15375 28-998 limits assumed): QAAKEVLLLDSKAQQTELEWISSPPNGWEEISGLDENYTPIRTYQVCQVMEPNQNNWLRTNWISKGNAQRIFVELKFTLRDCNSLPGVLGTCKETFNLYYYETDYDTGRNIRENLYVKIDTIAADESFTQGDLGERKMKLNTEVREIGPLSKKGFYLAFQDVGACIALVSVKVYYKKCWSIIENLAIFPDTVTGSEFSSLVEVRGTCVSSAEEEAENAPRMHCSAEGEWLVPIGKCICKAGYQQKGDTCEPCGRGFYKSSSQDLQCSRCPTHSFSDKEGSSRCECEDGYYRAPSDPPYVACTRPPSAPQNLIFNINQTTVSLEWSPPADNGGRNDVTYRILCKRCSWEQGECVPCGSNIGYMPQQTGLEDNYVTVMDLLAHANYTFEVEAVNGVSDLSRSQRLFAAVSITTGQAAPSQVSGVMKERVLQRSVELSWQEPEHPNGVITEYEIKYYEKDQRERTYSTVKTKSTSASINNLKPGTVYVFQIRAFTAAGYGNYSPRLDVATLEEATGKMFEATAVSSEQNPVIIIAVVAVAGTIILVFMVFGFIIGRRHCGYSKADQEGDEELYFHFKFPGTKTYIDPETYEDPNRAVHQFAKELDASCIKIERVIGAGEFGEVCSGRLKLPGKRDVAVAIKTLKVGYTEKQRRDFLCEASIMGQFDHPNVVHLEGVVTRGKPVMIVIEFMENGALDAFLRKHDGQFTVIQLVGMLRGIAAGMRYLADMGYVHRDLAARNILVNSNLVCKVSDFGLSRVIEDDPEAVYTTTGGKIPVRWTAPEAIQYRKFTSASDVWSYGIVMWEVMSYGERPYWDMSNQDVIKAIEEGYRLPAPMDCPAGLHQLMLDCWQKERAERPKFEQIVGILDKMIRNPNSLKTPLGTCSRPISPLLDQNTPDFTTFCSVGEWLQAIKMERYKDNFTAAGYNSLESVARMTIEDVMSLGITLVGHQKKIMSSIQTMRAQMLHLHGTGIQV

Turning to `COc1cc2c(cc1OC)-c1n[nH]c(Nc3cccc(F)c3)c1C2`, the residual activity in experiment [1] came to 42%; in experiment [2] it was 103%; in [3] it was 43%; in [4], 64%; in [5], 69%; in experiment [6], 26%. In addition, the residual activity in [7] turned out to be 83%; in experiment [8] it was 43%; in experiment [9], 64%; in [10] it was 77%; in experiment [11], 35%.
